# Source: PubChem BioAssay (NCI)
# The panel holds about 83,000 compounds, 20% with a hit somewhere; the sample as a whole holds those more often.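 Compound tested at a single concentration for 48 hours in 96-well plates; a percent growth value below 10 was scored as active.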 A number with no mark means an inactive call. Activity calls are given as the source filed them.
# Test system: HL-60(TB) leukemia
# Assay: NCI-60 one-dose screen, 48 h (100 = growth as untreated, 0 = no growth, -100 = all killed)
# Details: 10 µM unless noted
row,SMILES,growth
1,Cc1cc(Cl)ccc1Nc1nc(C(F)(F)F)ccc1C(=O)N/N=C/c1ccc(Cl)cc1,-33.8% (active)
2,FC(F)(F)c1ccc(-c2ncc(-c3ccc(C(F)(F)F)cc3)c(NCc3cc(C(F)(F)F)cc(C(F)(F)F)c3)n2)cc1,71.7%
3,O=C1c2cc3c(cc2-c2c1c1ccc(Cl)cc1c(=O)n2C[C@H](O)CO)OCO3,-14.9% (active)
4,COc1cc(C(=O)/C=C/c2cccc(Nc3ccnc4cc(Cl)ccc34)c2)cc(OC)c1OC,5.47% (active)
5,NC(N)=N/N=C(/c1ccccc1)c1ccc(F)cc1,-70.6% (active)
6,CCCc1cc2cc(-n3nc(C)c4c3CC(C)(C)CC4=O)cc(NC3CCC(O)CC3)c2c(=O)[nH]1 (centres undefined),2.27% (active)
7,CCN(CC)CCC(C(=O)O)(c1ccccc1)c1ccccc1,93.5%
8,COc1ccc(CN2CCc3c(Sc4ccccc4)nc(N)nc3C2=O)c(OC)c1,14.3%
9,COc1ccc2c(O)c(/C=C3\N=Nc4nc(C)ccc43)oc2c1CC1CCNCC1,94.3%
10,CCCCCCN(CCCCCC)CCC(=O)Nc1ccc(S(=O)(=O)c2ccc(NC(=O)CCN(CCCCCC)CCCCCC)cc2)cc1,80%
11,CCOC(=O)NC(Cc1ccccc1)c1ccccc1 (centres undefined),94.2%
12,O=C(NCCCl)Nc1nccnc1OCc1ccc(F)cc1,-18.9% (active)
13,CC(C)NC(=O)OCc1c(COC(=O)NC(C)C)c(-c2ccc(Cl)c(Cl)c2)n2c1SCC2,7.43% (active)
14,COc1cc2c(cc1OC)-c1c(oc3c4c(ccc3c1=O)OC(C)(C)C=C4)CO2,46.4%
